# For some assays here: Potency and affinity values are given separately.
# What was measured:
# Set-up in all cases: scale not given: direction of the effect not stated beside the values
# [1] = biological target: Protein translocase subunit SecA (Escherichia coli (strain K12)) (UniProt P10408); assay: Assay to Identify E. coli SecA ATPase Inhibitors; assay type: functional; conditions: 30 µM
# [2] = biological target: T1, Ubiquitin-activating enzyme e1, putative (Leishmania donovani (strain BPK282A1)) (UniProt E9BSI1); assay: Leishmania donovani Ubiquitin Activating Enzyme (LdE1); assay type: functional; conditions: 30 µM
# T1 sequence (whole entry): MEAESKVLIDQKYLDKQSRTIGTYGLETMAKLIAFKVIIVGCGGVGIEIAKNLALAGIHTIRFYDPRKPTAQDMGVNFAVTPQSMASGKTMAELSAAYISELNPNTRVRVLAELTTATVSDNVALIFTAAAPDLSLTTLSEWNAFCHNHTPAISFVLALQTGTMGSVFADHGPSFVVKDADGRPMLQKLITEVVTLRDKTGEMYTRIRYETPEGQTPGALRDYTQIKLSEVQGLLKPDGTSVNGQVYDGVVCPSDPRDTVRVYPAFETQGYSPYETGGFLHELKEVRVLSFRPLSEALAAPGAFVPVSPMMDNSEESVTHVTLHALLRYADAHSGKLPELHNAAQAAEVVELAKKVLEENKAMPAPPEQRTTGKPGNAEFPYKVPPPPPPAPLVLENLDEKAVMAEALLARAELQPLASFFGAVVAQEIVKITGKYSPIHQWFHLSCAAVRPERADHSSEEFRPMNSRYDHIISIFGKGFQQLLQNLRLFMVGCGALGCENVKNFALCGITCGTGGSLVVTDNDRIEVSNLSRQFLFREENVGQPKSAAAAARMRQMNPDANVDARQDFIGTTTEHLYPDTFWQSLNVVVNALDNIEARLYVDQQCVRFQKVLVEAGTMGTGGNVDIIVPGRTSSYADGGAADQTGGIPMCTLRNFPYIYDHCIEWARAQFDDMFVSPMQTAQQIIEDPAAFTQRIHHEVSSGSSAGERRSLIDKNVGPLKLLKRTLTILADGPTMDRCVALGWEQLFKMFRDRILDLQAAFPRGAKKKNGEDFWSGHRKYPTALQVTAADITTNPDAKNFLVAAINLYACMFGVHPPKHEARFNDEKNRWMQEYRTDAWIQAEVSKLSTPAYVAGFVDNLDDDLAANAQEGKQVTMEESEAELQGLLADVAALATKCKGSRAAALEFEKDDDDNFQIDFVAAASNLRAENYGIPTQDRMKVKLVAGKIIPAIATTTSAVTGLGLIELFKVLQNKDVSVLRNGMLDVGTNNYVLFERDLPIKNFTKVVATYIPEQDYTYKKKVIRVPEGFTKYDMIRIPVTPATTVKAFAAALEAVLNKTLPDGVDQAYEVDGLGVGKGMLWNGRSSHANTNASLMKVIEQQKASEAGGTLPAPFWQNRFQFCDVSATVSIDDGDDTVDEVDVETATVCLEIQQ
# [3] = biological target: AMP-activated protein kinase, AMPK (Homo sapiens) (UniProt P54646+O43741+P54619+Q9UGJ0+Q9Y478+Q13131+Q9UGI9); assay: AMP-dependent Kinase enzyme assay. An in vitro enzyme assay that detects ADP turnover that is directly proportional to AMPK activity. This uses naive AMPK that is activated during the assay with MK-8722; assay type: functional; conditions: 30 µM
# [4] = biological target: Sialic acid-binding Ig-like lectin 9 (Homo sapiens) (UniProt Q9Y336); assay: Hs-Siglec9 ALPHAscreen SOP 20170721; conditions: 10 µM
# [5] = tested on: Trypanosoma cruzi; assay: Trypanosoma cruzi phosphomannomutase and mannose-1-phosphate guanylyltransferase assay; assay type: functional; conditions: 10 µM
# [6] = biological target: T2, Arginase-2, mitochondrial (Homo sapiens) (UniProt P78540); assay: in vitro enzyme assay to detect the production of urea directly proportional to the activity of Arginase II; assay type: functional; conditions: 33.3 µM; also: in the data most compounds retested in dose-response had high values
# T2 sequence (whole entry): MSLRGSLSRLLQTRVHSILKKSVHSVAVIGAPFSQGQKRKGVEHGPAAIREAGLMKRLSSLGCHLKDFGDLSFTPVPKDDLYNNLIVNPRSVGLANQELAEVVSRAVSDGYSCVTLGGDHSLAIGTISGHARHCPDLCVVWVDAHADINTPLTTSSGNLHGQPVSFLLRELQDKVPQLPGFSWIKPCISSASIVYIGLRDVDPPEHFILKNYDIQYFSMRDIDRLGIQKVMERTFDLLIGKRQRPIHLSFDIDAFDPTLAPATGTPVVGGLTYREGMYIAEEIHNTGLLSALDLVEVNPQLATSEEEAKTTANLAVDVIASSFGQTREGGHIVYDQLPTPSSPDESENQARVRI
# [7] = biological target: T3, Proteasome subunit beta (Trypanosoma cruzi) (UniProt O96673); assay: Trypanosoma cruzi proteasome chymotrypsin-like activity (TcProtChymo) assay.; also: in the data most compounds retested in dose-response had high values; assay type: functional; conditions: 9.37 µM
# T3 sequence (whole entry): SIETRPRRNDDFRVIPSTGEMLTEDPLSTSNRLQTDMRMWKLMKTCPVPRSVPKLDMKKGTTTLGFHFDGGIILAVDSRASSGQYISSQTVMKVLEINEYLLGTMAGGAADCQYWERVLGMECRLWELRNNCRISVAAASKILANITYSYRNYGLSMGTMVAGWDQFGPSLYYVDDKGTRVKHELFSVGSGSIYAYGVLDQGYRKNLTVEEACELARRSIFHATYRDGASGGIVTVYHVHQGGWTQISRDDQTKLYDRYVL
# [8] = species on record: Homo sapiens; assay: To identify inhibition of the IFN signalling (Jak-Stat) pathway via expression of an eGFP reporter gene under the control of an IFN-stimulated response element (ISRE) containing MxA promoter.; assay type: functional; conditions: 30 µM
# [9] = biological target: T4, Tyrosyl-tRNA synthetase, putative (Trypanosoma cruzi (strain CL Brener)) (UniProt Q4DSP6); assay: Trypanosoma cruzi tyrosyl tRNA synthetase (TcYRS) _High Tyrosine SOP; assay type: functional; conditions: 30 µM; also: in the data most compounds retested in dose-response had high values
# T4 sequence (whole entry): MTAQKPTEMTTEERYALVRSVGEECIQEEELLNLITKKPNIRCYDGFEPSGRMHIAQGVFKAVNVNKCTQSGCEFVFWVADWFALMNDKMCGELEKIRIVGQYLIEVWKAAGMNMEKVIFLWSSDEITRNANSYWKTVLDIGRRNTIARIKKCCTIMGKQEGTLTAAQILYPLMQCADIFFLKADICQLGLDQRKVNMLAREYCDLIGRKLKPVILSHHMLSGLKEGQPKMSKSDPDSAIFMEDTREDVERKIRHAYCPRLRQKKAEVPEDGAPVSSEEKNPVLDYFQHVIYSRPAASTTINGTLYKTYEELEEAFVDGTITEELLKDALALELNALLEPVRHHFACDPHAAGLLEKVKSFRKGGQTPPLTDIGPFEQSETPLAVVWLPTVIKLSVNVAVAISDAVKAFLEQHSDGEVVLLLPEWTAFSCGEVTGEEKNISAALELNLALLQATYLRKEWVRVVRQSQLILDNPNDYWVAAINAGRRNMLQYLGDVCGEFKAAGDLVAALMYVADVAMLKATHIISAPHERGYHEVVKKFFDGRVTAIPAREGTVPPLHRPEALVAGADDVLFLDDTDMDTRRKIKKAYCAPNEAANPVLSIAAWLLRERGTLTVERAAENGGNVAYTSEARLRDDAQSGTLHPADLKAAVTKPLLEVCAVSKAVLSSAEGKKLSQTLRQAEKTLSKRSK
# [10] = biological target: T4, Tyrosyl-tRNA synthetase, putative (Trypanosoma cruzi (strain CL Brener)); assay: Trypanosoma cruzi tyrosyl tRNA synthetase (TcYRS) SOP; assay type: functional; conditions: 30 µM
# [11] = biological target: Chromo domain-containing protein 1 (Saccharomyces cerevisiae (strain ATCC 204508 / S288c) (Baker's yeast)) (UniProt P32657); assay: ScCHD-1 Enzyme Inhibition Assay; assay type: functional; conditions: 30 µM; also: in the data most compounds retested in dose-response had high values
# Sequence of Chromo domain-containing protein 1 (Saccharomyces cerevisiae (strain ATCC 204508 / S288c) (Baker's yeast)) (P32657 whole entry, the tested form may be a part): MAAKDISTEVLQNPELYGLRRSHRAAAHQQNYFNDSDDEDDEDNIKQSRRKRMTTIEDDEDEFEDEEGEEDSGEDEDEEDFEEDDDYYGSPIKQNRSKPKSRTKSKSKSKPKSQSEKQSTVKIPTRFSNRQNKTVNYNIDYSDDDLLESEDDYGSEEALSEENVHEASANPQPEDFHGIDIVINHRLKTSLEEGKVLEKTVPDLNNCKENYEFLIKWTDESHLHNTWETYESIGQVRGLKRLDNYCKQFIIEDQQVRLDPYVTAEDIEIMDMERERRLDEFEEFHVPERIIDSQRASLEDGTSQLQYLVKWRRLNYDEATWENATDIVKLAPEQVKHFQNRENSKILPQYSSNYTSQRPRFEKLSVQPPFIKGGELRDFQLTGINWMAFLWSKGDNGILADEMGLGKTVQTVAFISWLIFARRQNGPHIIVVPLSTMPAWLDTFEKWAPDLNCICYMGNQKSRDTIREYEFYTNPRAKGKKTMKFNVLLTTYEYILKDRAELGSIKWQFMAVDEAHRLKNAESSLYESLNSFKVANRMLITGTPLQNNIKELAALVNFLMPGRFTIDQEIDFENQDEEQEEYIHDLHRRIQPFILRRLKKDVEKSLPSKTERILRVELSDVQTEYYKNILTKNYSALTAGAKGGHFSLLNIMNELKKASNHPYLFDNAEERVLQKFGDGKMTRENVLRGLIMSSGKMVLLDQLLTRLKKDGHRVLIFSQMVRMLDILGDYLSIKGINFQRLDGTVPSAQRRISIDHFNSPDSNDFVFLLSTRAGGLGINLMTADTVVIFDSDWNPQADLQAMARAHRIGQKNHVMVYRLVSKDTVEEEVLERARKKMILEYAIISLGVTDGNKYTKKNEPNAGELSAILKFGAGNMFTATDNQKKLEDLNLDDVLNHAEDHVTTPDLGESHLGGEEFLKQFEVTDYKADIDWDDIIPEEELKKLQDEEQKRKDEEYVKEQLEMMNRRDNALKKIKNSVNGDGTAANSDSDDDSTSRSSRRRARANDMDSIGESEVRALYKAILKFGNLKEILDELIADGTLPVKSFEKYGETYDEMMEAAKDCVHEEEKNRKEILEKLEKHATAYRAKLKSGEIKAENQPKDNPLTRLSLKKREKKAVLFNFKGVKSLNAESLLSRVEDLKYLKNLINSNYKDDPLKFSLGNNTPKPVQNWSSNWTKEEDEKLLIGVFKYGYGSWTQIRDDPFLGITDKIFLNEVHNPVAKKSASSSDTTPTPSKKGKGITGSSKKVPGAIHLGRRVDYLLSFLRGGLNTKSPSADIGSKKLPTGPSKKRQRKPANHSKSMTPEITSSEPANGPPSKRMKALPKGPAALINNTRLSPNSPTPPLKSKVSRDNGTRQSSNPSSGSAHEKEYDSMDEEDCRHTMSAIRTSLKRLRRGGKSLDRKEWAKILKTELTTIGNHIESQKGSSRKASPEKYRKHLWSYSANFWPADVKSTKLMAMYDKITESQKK
# Sequence of Protein translocase subunit SecA (Escherichia coli (strain K12)) (P10408 whole entry): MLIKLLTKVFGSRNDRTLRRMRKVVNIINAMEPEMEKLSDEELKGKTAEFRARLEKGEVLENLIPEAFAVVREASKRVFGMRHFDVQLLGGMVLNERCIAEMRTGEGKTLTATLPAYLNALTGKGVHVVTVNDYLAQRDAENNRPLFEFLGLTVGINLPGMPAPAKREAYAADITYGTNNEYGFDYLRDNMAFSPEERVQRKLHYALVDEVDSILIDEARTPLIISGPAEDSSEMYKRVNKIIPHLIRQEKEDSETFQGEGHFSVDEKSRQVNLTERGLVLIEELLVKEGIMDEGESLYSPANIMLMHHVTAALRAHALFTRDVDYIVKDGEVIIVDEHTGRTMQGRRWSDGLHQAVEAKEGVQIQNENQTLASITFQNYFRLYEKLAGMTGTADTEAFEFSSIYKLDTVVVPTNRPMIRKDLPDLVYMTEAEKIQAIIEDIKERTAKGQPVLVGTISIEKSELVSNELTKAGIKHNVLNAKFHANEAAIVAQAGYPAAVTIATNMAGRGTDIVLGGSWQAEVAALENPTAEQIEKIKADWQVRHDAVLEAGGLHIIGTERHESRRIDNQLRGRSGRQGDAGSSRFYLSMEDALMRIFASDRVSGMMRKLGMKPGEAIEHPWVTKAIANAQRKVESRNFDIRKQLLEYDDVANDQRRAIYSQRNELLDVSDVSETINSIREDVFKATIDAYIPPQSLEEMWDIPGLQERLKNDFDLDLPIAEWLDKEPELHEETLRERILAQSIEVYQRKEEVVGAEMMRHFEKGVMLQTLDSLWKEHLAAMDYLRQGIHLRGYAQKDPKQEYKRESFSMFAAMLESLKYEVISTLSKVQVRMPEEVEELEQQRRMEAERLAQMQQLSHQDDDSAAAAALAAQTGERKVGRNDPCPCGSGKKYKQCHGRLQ
# Sequence of Sialic acid-binding Ig-like lectin 9 (Homo sapiens) (Q9Y336 whole entry): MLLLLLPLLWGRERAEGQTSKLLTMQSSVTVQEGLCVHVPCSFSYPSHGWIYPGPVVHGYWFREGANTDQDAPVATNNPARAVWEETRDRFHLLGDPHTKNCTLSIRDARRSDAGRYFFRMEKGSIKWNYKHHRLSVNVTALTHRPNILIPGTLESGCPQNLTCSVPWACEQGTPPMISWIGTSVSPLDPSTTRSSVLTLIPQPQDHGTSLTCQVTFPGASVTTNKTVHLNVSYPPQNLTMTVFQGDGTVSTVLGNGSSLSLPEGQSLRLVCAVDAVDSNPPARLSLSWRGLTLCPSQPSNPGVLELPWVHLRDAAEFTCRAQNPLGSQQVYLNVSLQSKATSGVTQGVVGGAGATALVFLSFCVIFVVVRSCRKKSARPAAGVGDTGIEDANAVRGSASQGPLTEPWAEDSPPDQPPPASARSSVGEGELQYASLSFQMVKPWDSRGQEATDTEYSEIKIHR
SMILES,Percent Effect [1],Percent Effect [2],Percent Effect [3],Percent Effect [4],Percent Effect [5],Percent Effect [6],Percent Effect [7],Percent Effect [8],Percent Effect [9],Percent Effect [10],Percent Effect [11]
Cc1ccc(C)n1-c1ccc(C(=O)NCCNc2ncccn2)cc1,-1.31%,7.89%,-10.7%,-3.65%,3.46%,-6.83%,15%,-6.26%,9.36%,18.5%,0.738%
CNC(=O)c1cccc(CNC(=O)C2CC(=O)N(CCN(C)C)C2)c1 (configuration not stated),-5.39%,5.33%,4.48%,0.817%,-2.63%,-1.04%,12.2%,14.1%,3.83%,6.17%,-3.88%
CCn1c(N)nc2cc(C(=O)NCCc3sccc3C)cnc21,-4.71%,-2.74%,1.2%,24.5%,5.29%,-2.73%,28.6%,8.68%,3.23%,20%,-6.44%
Cn1cccc1C(=O)Nc1cc(F)ccc1OCC1CCCO1 (configuration not stated),-2.17%,-2.6%,2.66%,13.6%,6.74%,2.85%,0.507%,4.16%,-5.83%,0%,-1.65%
CC(=O)N1CCN(Cc2nnc(C(C)(C)C)o2)CC1,0.446%,5.41%,-5.16%,-0.469%,-0.772%,2.86%,14.3%,7.35%,1.59%,9.76%,-3.99%
Cc1cccc(N2CCN(CCNC(=O)C(C)n3cncn3)CC2)c1 (configuration not stated),-4.94%,28.9%,-8.42%,-3.17%,3.83%,-3.96%,15%,9.51%,7.39%,23.5%,-10.7%
CC(=O)Nc1nc(CN2CCn3c(nnc3C3CC3)C2)cs1,-1.36%,5.41%,0.348%,6.61%,5.11%,-9.06%,-3.59%,2.7%,0.99%,11%,-3.08%
O=C(c1ccc[nH]1)N1CCc2c(COCC3CC3)cncc2C1,0.487%,13.5%,0.508%,-7.71%,-4.99%,0.955%,29.1%,0.5%,3.24%,12.8%,0.2%
O=C(C1=CC2(CCNCC2)c2ccccc21)N1CCCC1,-0.609%,2.67%,6.96%,-3.45%,-7.53%,-56.1%,7.52%,-19.8%,-3.12%,2.5%,-6.64%
CCCNC(=O)Nc1cccc2c1CCN(S(C)(=O)=O)C2,-9.62%,18.4%,-0.671%,6.12%,4.38%,-35.5%,6.81%,-3.94%,3.19%,18.2%,-1.24%
CC(C)c1cc(C(=O)N2CCN(Cc3ccsc3)CC2)n[nH]1,-2.94%,13.5%,-2.35%,15%,5.57%,18.1%,12.1%,28%,4.3%,18.5%,-3.72%
CCCn1c(C)c(CC(=O)N(C)CCOC)c2c1CC(C)(C)CC2=O,-3.48%,5.2%,0.628%,11.4%,6.59%,-38.6%,3%,-27.9%,6.45%,8.64%,-8.76%
CC(OCC(F)(F)F)C(=O)NCc1ccc(-n2cncn2)nc1 (configuration not stated),-1.15%,18.2%,0.466%,-5.68%,4.8%,-22.5%,8.16%,21.5%,7.62%,23.5%,-24%
CSc1cc2c(cc1NC(=O)NCC(C)(C)C(N)=O)OCCO2,-3.46%,0%,0.42%,-2.41%,-3.91%,-28.8%,12.8%,-6.09%,-27.7%,6.1%,0.589%
Cn1cc(CN2CCCN(C(=O)c3ccc4c(c3)COC4)CC2)cn1,-5.64%,18.4%,-1.04%,13.2%,-3.27%,-2.16%,12.6%,8.45%,7.39%,11.1%,-0.916%
CN(C)c1cc(CNC(=O)c2cn(-c3ccc(F)cc3)nn2)ccn1,-5.01%,10.4%,1.52%,2.16%,0.686%,3.58%,14.2%,11.3%,7.62%,21.2%,-6.24%
c1cnnc(N2CCCC2CNc2nc3ccccc3o2)c1 (configuration not stated),-5.3%,11.4%,3.62%,9.59%,1.33%,4.95%,11.5%,11.9%,0%,20.2%,-16%
Cn1cc(C(=O)NC[C@@H]2OC[C@H]3CN(Cc4ccco4)CC[C@H]32)cn1,1.17%,8.22%,-8.23%,6.71%,5.75%,-2.79%,8.3%,17%,3.12%,11.1%,-3.21%
CN(C)C(=O)c1cccc(NC(=O)N(CCO)Cc2ccsc2)c1,-0.273%,9.72%,-9.76%,7.88%,3.79%,11%,11.8%,-1.39%,5.26%,12.8%,-3.15%
NC(=O)N1CCC2(CCN(Cc3cccc(F)c3)CC2)CC1,-2.86%,5.2%,-0.226%,14.9%,1.67%,-9.65%,14.3%,5.51%,5.38%,11.1%,-1.58%
Cc1occc1C(=O)N1CCC2(CC1)NC(=O)CC2c1cnn(C)c1 (configuration not stated),-3.16%,10.8%,-0.0675%,-1.75%,1.86%,7.33%,9.41%,-9.35%,0%,12.8%,0.845%
COCCNC(=O)C(C)n1cc(Br)cn1 (configuration not stated),-3.71%,5.2%,1.52%,7.73%,0.492%,-2.76%,13.1%,5.02%,9.68%,16.1%,135%

# From ChEMBL document CHEMBL3988442, “University of Dundee, Small-Polar-MMV Screening Library” (2021)
